High-throughput results deposited in PubChem by National Center for Advancing Translational Sciences (NCATS).
This is a sample that favours compounds with a hit; in the whole collection about 1.7% have one here.
HEK293 tox: qHTS of GLP-1 Receptor Inverse Agonists: Cytotox Screen | HEK293 cAMP-luciferase reporter cells, luminescence, 24 h | Potency, µM (highest dose often 38.3 µM), hits mostly inhibitors | hit rate 0.13% among 410,000 | AID 624418, 2012;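 note: loss of luciferase light is scored as toxicity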
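A 23 nL compound transfer followed 12 hours of cell culture at 37 deg C; exposure then lasted 24 hr. Luciferase assay detection reagent was dispensed and plates read for luminescence after a 12 min room-temperature wait.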
PTHR1 ag: qHTS for PTHR1 Agonists: Primary Screen. AID 743266, 2014. HEK293 GP2 PTHR1 cells, GloSensor cAMP luminescence, 1 h. Potency, µM (top dose mostly 115 µM), most hits filed as activators. hit rate 0.075% among 410,000; note: nearly all actives have a fitted effect of over 55% in size
Target sequence (Q03431 whole entry, looked up): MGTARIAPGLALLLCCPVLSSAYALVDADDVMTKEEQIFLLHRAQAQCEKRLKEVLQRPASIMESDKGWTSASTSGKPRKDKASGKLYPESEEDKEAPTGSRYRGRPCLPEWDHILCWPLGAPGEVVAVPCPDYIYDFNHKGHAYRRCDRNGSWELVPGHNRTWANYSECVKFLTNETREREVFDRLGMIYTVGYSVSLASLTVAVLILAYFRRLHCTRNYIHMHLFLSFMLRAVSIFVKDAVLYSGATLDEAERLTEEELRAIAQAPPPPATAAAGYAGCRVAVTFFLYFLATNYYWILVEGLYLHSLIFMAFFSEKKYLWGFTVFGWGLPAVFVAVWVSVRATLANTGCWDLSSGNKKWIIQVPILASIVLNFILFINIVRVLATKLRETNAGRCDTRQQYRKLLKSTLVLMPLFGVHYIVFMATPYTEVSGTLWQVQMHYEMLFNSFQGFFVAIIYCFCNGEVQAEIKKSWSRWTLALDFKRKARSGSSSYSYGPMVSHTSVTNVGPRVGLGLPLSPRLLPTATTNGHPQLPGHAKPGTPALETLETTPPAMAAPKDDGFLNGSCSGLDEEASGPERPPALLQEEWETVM
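HEK-293-derived GP2 cells expressing PTHR1 and a GloSensor cAMP reporter, 3,000/well, plated overnight, given luciferin plus IBMX (each 0.5 mM as added) for 1 h at 37 °C, then compound for 1 h at 37 °C. Luminescence was read after 15 min at room temperature.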
GLP1R ag: qHTS of GLP-1 Receptor Agonists. HEK293 GLP-1R CRE-luciferase, luminescence, 4-6 h; cells express a hypersensitive GLP-1R form. Potency, µM (titrated, usually from 45.6 µM), actives largely listed as activators. hit rate 0.007% among 380,000
GLP1R inv ag: qHTS of GLP-1 Receptor Inverse Agonists (Inhibition Mode); HEK293 GLP-1R CRE-luciferase, luminescence, 24 h; GLP-1R form is constitutively active; Potency, µM (highest dose often 38.3 µM), usual class: inhibitors; hit rate 1.6% among 410,000; AID 624417, 2012; note: nearly all actives have a fitted effect of over 55% in size
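Using stably transfected HEK293 (constitutively active GLP-1R, cAMP-luciferase reporter), compounds were incubated 24 hr and luciferase measured by luminescence.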
Of the large screens only hits and unclear results are named; the others gave an inactive call. Calls come from the whole dose curve; as a rule, active = well fitted curve in the direction sought with a large enough effect; inconclusive = small, poorly fitted or top-dose-only effect, or another doubt; inactive = no such curve, though single readings can be large; an effect the other way counts as inactive or inconclusive.

COc1ccc(NC(=O)c2cc3c(=O)n(Cc4cccnc4)ccc3nc2C)c(OC)c1	none (no result: GLP1R ag)
CC(C)(C)c1ccc(Oc2ccc(NC(=O)c3ccco3)cn2)cc1	GLP1R inv ag 2.51µM
Cc1ccc(NC(=S)NCc2ccc3[nH]c4c(c3c2)CCCC4)cc1	HEK293 tox inconclusive, GLP1R inv ag 13µM
Cc1ccc(S(=O)(=O)Nc2ccccc2N2CCCCC2)cc1	GLP1R inv ag 2.82µM
O=C(O)COCCN1CCN([C@@H](c2ccccc2)c2ccc(Cl)cc2)CC1	none (no result: HEK293 tox, PTHR1 ag, GLP1R inv ag)
O=C(Nc1ccc2oc(-c3cccnc3)nc2c1)c1ccc(-c2cccc(OC(F)(F)F)c2)o1	none (no result: GLP1R ag)
CCc1ccccc1N(CC)C(=O)CCc1nc(-c2ccc(C)cc2)no1	GLP1R inv ag 8.91µM
CCc1ccc(OCC(=O)NC2CCCCC2)c(Br)c1	GLP1R inv ag inconclusive
O=[N+]([O-])c1ccc(Sc2cccc3cccnc23)cc1	none
O=C(C1CCN(c2nc(-c3ccccc3)nc3c2CCC3)CC1)N1CCCC1	GLP1R inv ag inconclusive
Cc1cccc(-n2c3nc(=O)[nH]c(=O)c-3cc3ccc(Cl)cc32)c1C	none
Cc1cccc(COCC(Cc2ccccc2)N2CCN(C(=O)c3ccc(C(F)(F)F)cc3)CCC2=O)c1 (centres undefined)	GLP1R inv ag 11.2µM
COCCS(=O)(=O)N(Cc1ccc(Br)cc1)[C@@H](C)C(=O)OC	none
CCn1cc(S(=O)(=O)c2ccc(C)cc2C)c(=O)c2cc(F)c(N3CCCC3)cc21	none (no result: GLP1R ag)
CCOC(=O)C1=CN(Cc2cccc(F)c2)S(=O)(=O)N(C)C1c1ccc(F)c(Cl)c1 (centres undefined)	GLP1R inv ag 10µM
Cc1ccc(NC(=O)c2ccc(OCC3CCCO3)cc2)nc1 (centres undefined)	GLP1R inv ag inconclusive
O=C(CSc1nnnn1C1CCCC1)N1CCCc2ccccc21	GLP1R inv ag inconclusive
COc1cc2c3c(cccc3c1)C(=O)N(CCN1CCCC1)C2=O	GLP1R inv ag 4.5µM
O=S(=O)(NCC(c1ccco1)N1CCN(c2ccc(F)cc2)CC1)c1ccc(F)cc1 (centres undefined)	GLP1R inv ag 10µM
Cc1ccc(-c2nc3cccc(C)n3c2Nc2ccc3c(c2)OCO3)o1	GLP1R inv ag inconclusive (no result: GLP1R ag)
Cc1ccc(NC(=O)CSc2ccccc2)cc1S(=O)(=O)N1CCOCC1	none
Cc1ccccc1N(C(=O)Cn1nnc(-c2cccs2)n1)C(C(=O)NCCC(C)C)c1ccco1 (centres undefined)	PTHR1 ag inconclusive, GLP1R inv ag 5.62µM
C=C(C1=CCN(S(=O)C(C)(C)C)[C@H]1CCO)c1ccccc1 (some centres undefined)	GLP1R inv ag 11µM
Cc1cc(NC(=O)CC(CN(C)S(=O)(=O)c2ccccc2)c2ccccc2)no1 (centres undefined)	GLP1R inv ag 10µM
O=C(Cc1cccc(C(F)(F)F)c1)Nc1ccccc1N1CCCC1	GLP1R inv ag 10µM
Cc1ccc(-c2c(C(=O)N/N=C/c3ccc4c(c3)OCO4)nnn2-c2nonc2N)cc1	HEK293 tox inconclusive, GLP1R inv ag 10µM
O=C(CC(c1ccccc1)c1cc(Br)ccc1O)N1CCCCC1 (centres undefined)	GLP1R inv ag 10µM
CCC1CCCCN1CCCNC(=O)c1ccc2c(c1)N(Cc1ccccc1F)C(=O)c1ccccc1S2(=O)=O (centres undefined)	HEK293 tox inconclusive, GLP1R inv ag inconclusive
COc1ccc(C2(c3ccc(OC)cc3)NC(=O)N(CC(=O)N(C)C3CCC(C)CC3)C2=O)cc1 (centres undefined)	GLP1R inv ag inconclusive
CCOc1cc(CNC2CCCC2)cc(Cl)c1OCc1ccc(F)cc1	GLP1R inv ag inconclusive
Cc1nn(-c2ccc(Br)cc2)c(=O)c2ccccc12	GLP1R inv ag inconclusive
CCOC(=O)c1cc(C)n(Cc2cccc(OC)c2OC)c1C	GLP1R inv ag 4µM
Cc1ccc(OC(C)C(=O)Nc2ccc(C)c(S(=O)(=O)Nc3ccc(C)cc3C)c2)cc1 (centres undefined)	GLP1R inv ag 4µM
Cc1ccc(CNC(=O)c2c(Nc3c(C)cccc3C)sc(C(=O)c3ccccc3)c2N)cc1	GLP1R inv ag 7.1µM (no result: GLP1R ag)
O=C(NCCc1ccc(C(F)(F)F)cc1)C1COc2ccccc2O1 (centres undefined)	GLP1R inv ag inconclusive
COC(=O)c1sccc1S(=O)(=O)N(CC(=O)Nc1ccccc1F)c1ccccc1	none (no result: GLP1R ag)
CC(=O)CCC(=O)O	none (no result: HEK293 tox, PTHR1 ag, GLP1R inv ag)
Cc1cccc(NC(=O)c2ccc(CNS(=O)(=O)c3ccc4c(c3)C(C)(C)C(=O)N4C)cc2)c1	GLP1R inv ag inconclusive (no result: GLP1R ag)
CN(Cc1ccccc1)C(=O)c1cc2ccccc2o1	none
CCOc1cccc(C2c3[nH]c4ccccc4c3CCN2C(=O)CSc2ccccc2)c1 (centres undefined)	GLP1R inv ag inconclusive (no result: GLP1R ag)
CCOc1cc(S(=O)(=O)NC2CC(C)(C)NC(C)(C)C2)ccc1Cl	GLP1R inv ag 11µM
CN(C)c1ccc(CNC(=O)c2cccc(NC(=O)N3CCSc4ncccc43)c2)cc1	none (no result: GLP1R ag)
O=S(=O)(c1ccc2[nH]c3c(c2c1)CCCC3)N1CCCCC1	GLP1R inv ag inconclusive
CCN(C(=O)c1cc2c(=O)oc3ccccc3c2s1)c1ccccc1F	none (no result: GLP1R ag)
